Where “and” joins values, the source holds several entries; their conditions need not be identical. Identical values can stand only once. The campaign covered roughly 16,000 compounds. About 4,000 (25%) were called active. Another 26% or so got no clear call; they are omitted. The call rests on the fitted dose curve; in most records, active means well fitted curve in the direction sought with a large enough effect; inconclusive means small, poorly fitted or top-dose-only effect, or effect the other way; inactive means no such curve, though single readings can be large or run the other way. A selection follows. More than one record can exist for a structure, and the calls need not agree.
What follows are compounds tested against Cytochrome P450 2C9 (Homo sapiens) (UniProt P11712) (assay: Cytochrome panel assay with activity outcomes). Conditions: recombinant CYP, pro-luciferin dealkylation, luminescence, p450-cyp2c9; series mostly up to 57.1 µM.
Sequence of Cytochrome P450 2C9 (Homo sapiens) (P11712 whole entry, looked up): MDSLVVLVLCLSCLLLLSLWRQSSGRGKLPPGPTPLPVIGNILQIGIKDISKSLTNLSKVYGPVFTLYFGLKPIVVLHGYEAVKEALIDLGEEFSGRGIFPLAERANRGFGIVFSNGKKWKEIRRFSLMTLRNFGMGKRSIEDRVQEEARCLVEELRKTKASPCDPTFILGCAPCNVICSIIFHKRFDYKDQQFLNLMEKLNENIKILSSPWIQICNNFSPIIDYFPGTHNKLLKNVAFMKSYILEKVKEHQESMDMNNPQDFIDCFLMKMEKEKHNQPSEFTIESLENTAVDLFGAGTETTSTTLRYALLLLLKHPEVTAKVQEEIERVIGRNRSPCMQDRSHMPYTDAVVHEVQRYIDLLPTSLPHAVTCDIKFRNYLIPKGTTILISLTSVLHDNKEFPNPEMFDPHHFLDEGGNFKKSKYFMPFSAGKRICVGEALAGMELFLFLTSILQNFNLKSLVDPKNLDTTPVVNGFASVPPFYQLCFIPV
`COc1ccc(C[N+](C)(C)N)cc1OC` was tested, and the activity, negative = inhibition was 13.9% [at 11.4 µM] (inactive).
With `COC(=O)C(Cc1ccc(OC(=O)c2ccc(Cl)cc2)cc1)N1Cc2ccccc2C1=O` (stereo not drawn) the AC50 was 3160 nM (active).
`Cc1csc(NC(=O)Cc2c[nH]c3ccccc23)n1` was tested, and the AC50 was 12600 nM (active).
In the case of `CC(C)[C@H](NC(=O)OC(C)(C)C)[C@@H](O)CC(=O)C(C)(C)C`, the activity, negative = inhibition is reported as 9.81% [at 11.4 µM] (inactive).
`COc1cccc(/C=N/n2nnc3c(cnn3-c3ccccc3)c2=O)c1` was tested, and the AC50 was “inactive”.
`CC(C)(C)c1cc2cccnc2n1Cc1ccccc1` was tested, and the AC50 was “inactive”.
`Cc1ccc(CNC(=O)CCc2c(C)nc3ncnn3c2C)cc1` was tested, and the AC50 was “inactive”.
With `CC1(C)Cc2c(C#N)c(SCc3ccccc3)nc(N3CCOCC3)c2CO1` the AC50 was 708 nM (active).
`COc1ncc2ncc(=O)n(CCC#N)c2n1` was tested, and the AC50 was “inactive”.
`Cc1ccc(CSC(N)=Nc2ccccc2)cc1C` was tested, and the activity, negative = inhibition was 7.44% [at 11.4 µM] (inactive).
For `Nc1nc(SCC(=O)O)[nH]c(=O)c1N`, the activity, negative = inhibition was -6.53% [at 11.4 µM] (inactive).
For `Cc1sc(N/N=C/c2cccnc2)nc1-c1ccccc1`, the AC50 was 355 nM (active).
For `COC(=O)C1=C(C)NC2=C(C(=O)CCC2)C1c1cn(Cc2ccc(Cl)cc2Cl)nc1-c1ccccc1` (stereo not drawn), the AC50 was 1000 nM (active).
`CCOC(=O)c1cnn(-c2nc(-c3ccc(F)cc3)cs2)c1C(F)(F)F` was tested, and the AC50 was 12600 nM (active).
For `CC12CC[C@@H]3c4ccc(OP(=O)(O)O)cc4CCC3C1CCC2=O` (stereo partly drawn), the activity, negative = inhibition was 15.4% [at 11.4 µM] (inactive).
For `Cc1ccc(C(=O)/C=C/c2c[nH]c3ccccc23)cc1`, the AC50 was 2820 nM (active).
`Cc1cc(OCCn2cc(/C(N)=N/O)c3ccccc32)ccc1Cl` was tested, and the AC50 was 12600 nM (active).
In the case of `COC(=O)c1ccc(Oc2nc(N(C)C)nc(N3CCOCC3)n2)cc1`, the AC50 is reported as “inactive”.
With `CSc1nsc(SCc2ccc(Cl)cc2)n1` the AC50 was 355 nM (active).
For `CCOc1ccccc1NC(=O)CSc1nnc(-c2cnccn2)n1C`, the AC50 was “inactive”.
`COc1cccc(-c2nccc(NC3CCNCC3)n2)c1` was tested, and the activity, negative = inhibition was 9.19% [at 2.29 µM] (inactive).
`CCN1CCN(C(=O)CCc2nc3ccccc3c(=O)[nH]2)CC1` was tested, and the AC50 was “inactive”.
With `O=C(CN1C(=O)NC2(CCCC2)C1=O)NCCC1=CCCCC1` the AC50 was “inactive”.
In the case of `N[C@@H](CO)C(=O)NNCc1ccc(O)c(O)c1O`, the AC50 is reported as “inactive”.
For `Cn1cc([N+](=O)[O-])c(C(=O)Nc2cc(Oc3cccnc3)cc([N+](=O)[O-])c2)n1`, the AC50 was 5620 nM (active).
`Cc1[nH]c(N)nc(=S)c1CCC(=O)O` was tested, and the activity, negative = inhibition was 2.61% [at 11.4 µM] (inactive).
With `O=C(O)CCC(=O)c1ccc2sc3ccccc3c2c1` the activity, negative = inhibition was -2.22% [at 11.4 µM] (inactive).
For `Fc1ccc(Nc2ncncc2-c2ccccc2C(F)(F)F)cc1`, the activity, negative = inhibition was -4.04% [at 2.29 µM] (inactive).
For `O=C(c1cnccn1)N1CCC2(CC1)CN(c1cccc(-c3ccccc3)c1)C2`, the AC50 was “inactive”.
`COCCNc1ncnc2ccc(-c3ccccc3OC)cc12` was tested, and the activity, negative = inhibition was 16.9% [at 2.29 µM] (inactive).
For `CCNc1ncc2ncc(=O)n(C[C@H]3CCCO3)c2n1`, the AC50 was “inactive”.
`CSc1nc(N)c2ncn([C@H]3O[C@H](COP(=O)(O)OP(=O)(O)O)[C@@H](O)[C@@H]3O)c2n1` was tested, and the AC50 was “inactive”.
For `CCN1C(=O)[C@H]2[C@H]3[C@H](O)[C@H](O)C/C(=N/O[C@@H](C)c4cn([C@H](CO)Cc5ccccc5)nn4)[C@@H]3CC[C@@H]2C1=O`, the activity, negative = inhibition was -13.4% [at 11.4 µM] (inactive) and 2.69% [at 11.4 µM] (inactive).
With `O=c1c2ccccc2nnn1CSc1ccc2c(c1)OCCO2` the AC50 was 7940 nM (active).
With `CCC/C=C(\CCC)C(NS(=O)(=O)c1cccc2cccnc12)c1ccc(-c2ccccc2)cc1` (stereo not drawn) the AC50 was 2000 nM (active).
With `COC(=O)C(Cc1ccc(OC(=O)c2ccc(C(F)(F)F)cc2)cc1)N1Cc2ccccc2C1=O` (stereo not drawn) the AC50 was 8910 nM (active).
In the case of `NC/C=C\C(=O)O`, the AC50 is reported as “inactive”.
`O=[N+]([O-])c1ccc(S(=O)(=O)Cc2ccccc2)c2nonc12` was tested, and the AC50 was 316 nM (active).
`COC(=O)c1c(-n2c(C)cc(C=O)c2C)sc2c1CCCC2` was tested, and the AC50 was 1120 nM (active).
`Clc1cccc(Cl)c1NC1=NCCN1` was tested, and the AC50 was “inactive and 7.94 µM (active)”.
`CCC/C=C(\CCC)C(NS(=O)(=O)c1cccc2cccnc12)c1ccc(C(=O)OC)cc1` (stereo not drawn) was tested, and the AC50 was 1580 nM (active).
With `COc1c(C)c2c(c(O)c1C/C=C(\C)CCC(=O)O)C(=O)OC2` the AC50 was “inactive”.
For `CCOC(=O)c1cnn(-c2nc(-c3cccc(F)c3)cs2)c1C(F)(F)F`, the AC50 was 2240 nM (active).
For `CC(=O)OCC(=O)[C@@]1(O)CC[C@@H]2[C@H]3CCC4=CC(=O)CC[C@]4(C)[C@]3(F)[C@@H](O)C[C@@]21C`, the activity, negative = inhibition was -3.55% [at 25.6 µM] (inactive).
In the case of `CC(C)(C)c1cc(C(=O)O)c(CN2CCCCC2)o1`, the AC50 is reported as “inactive”.
With `COc1cc([C@H]2c3cc4c(cc3[C@@H](O)[C@@H]3COC(=O)[C@H]23)OCO4)cc(OC)c1OC` the AC50 was 6310 nM (active).
With `CCN1CCN(C(=O)N[C@H](C(=O)N[C@@H]2C(=O)N3[C@@H]2SC(C)(C)[C@@H]3C(=O)O)c2ccccc2)C(=O)C1=O` the AC50 was “inactive”.
For `O=S(=O)(O)C1CCNCC1`, the AC50 was “inactive”.
On the % scale 0 is the no-effect control and ±100 the full control effect.
